We go through 38 molecules from PubChem BioAssay (NCI).

Molecules are shown by their SMILES. The panel holds about 79,000 compounds, 15% with a hit somewhere; the sample as a whole holds those more often. A number with no mark means an inactive call. No stated cut-off is given here; in the data, active means growth inhibition above about 70%; inactive means the rest.

This assay can be described thus: NCI Yeast Anticancer Drug Screen. Data for the mlh1 rad18 strain (AID 175). As to conditions: S. cerevisiae mlh1 rad18 strain growth inhibition; at 50.0 µM; stronger effect = higher value. An outline of the steps: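 Cells of a genetically altered yeast strain, deficient in DNA damage repair, were treated with compound. Their growth was then compared with that of vehicle-treated cultures to give inhibition.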
In the case of `C=CC[N+](C)(C)C`, the growth inhibition is 7.4%.
Turning to `C/C(=N\NC(=O)c1ccccc1N)c1ccccc1O`, the growth inhibition is 21.7%.
With `O=C(NCCNC(=O)c1ccc(Cl)cc1Cl)c1ccc(Cl)cc1Cl`, the growth inhibition was -20.2%.
The same measure for `CCOC(=O)CCCC(=O)OCC`: 19.6%; for `Cc1ccccc1C1N=C2Oc3ccccc3C=C2C(=O)N1` (stereo not drawn): -32.5%; for `O=C(O)C(O)c1ccccc1` (stereo not drawn): 10.7%.
The same measure for `CN(C)/N=C/c1ccccc1O`: 2.9%; for `O=c1cc2oc3cc(O)c(O)cc3c(-c3ccccc3O)c-2cc1O`: 26.4%.
The same measure for `Oc1ccccc1O`: 8.25%; for `Cc1ccc(C(O)C2CC2)cc1` (stereo not drawn): -0.65%.
Turning to `CSC[C@H](NC(=O)COc1cccc2cnccc12)C(=O)NC(Cc1ccccc1)C(O)C(=O)N1CSC[C@H]1C(=O)NC(C)(C)C` (stereo partly drawn), the growth inhibition is -51.4%.
The same measure for `Cc1ccc(C)n1-c1ccsc1C(=O)NNC(=O)C(Cl)Cl`: 20.7%; for `O=S(=O)(O)c1ccc(O)c2ccccc12`: 56.2%.
On to `Cc1cc(C)c(CC(=O)O)c(C)c1`, for which the growth inhibition was 10.4%.
As for `CC1Cc2ccccc2O1` (stereo not drawn), the growth inhibition is 11%.
For `O=[N+]([O-])c1ccccc1N=Nc1ccc(O)cc1O`, the growth inhibition is 39.2%.
The figure for `CC(=O)c1ccc(C)c(N)c1` is 27.4%.
The same measure for `CCCCNC(=O)C(=O)NCCCC`: 1.75%; for `CCOC(=O)c1[nH]c(C)c(C(=O)O)c1C`: -11.2%; for `Cn1cnc2nc(Cl)nc(Cl)c21`: 11.2%.
The figure for `CC(=O)c1ccc2c(ccc3ccccc32)c1` is 3.9%; for `O=c1[nH][nH]c(=O)c2cc([N+](=O)[O-])ccc12` it is 18.1%.
As for `C=C1CC/C=C(\C)C(=O)C[C@@H]2[C@@H]1CC2(C)C`, the growth inhibition was -43.1%.
Take `COS(=O)(=O)c1ccc(Br)cc1`: the growth inhibition is -26.2%.
The same measure for `S=c1sc2ccccc2n1CN1CCCCC1`: 15.8%.
In the case of `O=c1[nH]nc(SC2CCCCC2)c(=O)[nH]1`, the growth inhibition is -11.1%.
Regarding `O=c1cc(-c2ccccc2)oc2c1ccc1ccccc12`, the growth inhibition is 38.5%.
The same measure for `COc1cc(C2NC(=O)C(C#N)=C(Nc3cccc(C)c3)S2)ccc1O` (stereo not drawn): -16.9%; for `CCCCNC1(C#N)CCN(Cc2ccccc2)CC1`: -5.7%; for `O=C(Cc1nc2ccc([N+](=O)[O-])cc2nc1CC(=O)c1cccnc1)c1cccnc1`: 9.6%.
On to `O=C1C=C(O)C(=O)C=C1O`, for which the growth inhibition was 28.5%.
Regarding `O=C(CS)Nc1ccc2ccccc2c1`, the growth inhibition is -1.15%.
The figure for `COC(=O)c1[nH]c(=O)c(C#N)c(C(=O)OC)c1C(=O)c1ccccc1` is 12%; for `CCCC(C)OCC(=O)O` (stereo not drawn) it is -7.1%; for `CN(C)c1ccc2nc3ccc(=N)cc-3sc2c1` it is 22.4%.
The same measure for `CCOC(=O)C(CCC(C)C)C(=O)OCC`: 2.6%.
Consider `COC(=O)/C=C1\Sc2cc(F)ccc2NC1=O`, for which the growth inhibition is -6.55%.
`Cc1cccc(C(=O)N(C(C)C)C(C)C)c1`: the growth inhibition was -0.35%.
